Test system: LXRa homodimer (NR concentration 270 nM)
Assay: PBM binding z-score (relative to random genomic background probes); higher = stronger binding; sequences stand for … in GC…GCGATTGACAGCGTAGAATGAAGG
Method in brief: (§1)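 Binding z-scores take random background probes as their reference. They come from custom Agilent 4×180K protein-binding microarrays incubated 1 h with ligand-free nuclear receptor dimers, with antibodies against each partner (one per run) detecting binding. Scanned fluorescence was regression-normalized.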

| Sequence | PBM binding z-score |
| --- | --- |
| TCAATGAGGTTAAAGATCAGGGAACGTGGCGTCG | -0.228 |
| TAGCTTAGGTCATTGGGCCAGTATAGTACGCATC | 1.12 |
| GGAACCAGGGCAAGTTGATAGCAGAGTTTGATGG | 0.225 |
| TTACCAAGATGAAGGTCGTTGATCCCTCTGTAGA | -0.0555 |
| TCTTGTAGATCAAGCAGGTTAAGAACGCCTGAGT | -0.0745 |
| TGAATGAGGTTAAAGATCAGGGCACGTGGCGTCG | 0.0826 |
| ATCTCTAGGTAAGACTCCGTTCAGTGAAGAACGC | 0.698 |
| CCAGACAGGTAAAAGGTAACTCAGTCTGGTACGC | -0.25 |
| TCATATAGGTAAAAGGTGAAATTCGGTGTGGTAA | 0.471 |
| GGAACGAGGACAAGTTGATAGCAGAGTTTGATGG | -0.0892 |
| TCGAGTAGGTTTGTCGGGGCATTCAGCCAACATA | 0.0222 |
| GATACAGGGTCAGCTAGAGGCCAGAGTGTGGAAA | -0.348 |
| TAGCCAAGGTCATGGGCCAGTATACCACGCGAAC | 0.809 |
| GCTAGTTGGTGAGTAAAAGGTCACACACCGGTCG | 3.81 |
| CCTACTGGGCCATCAGATCATTGATATCAACGTT | -0.0851 |
| TAGCCTAGGTCATCCGGGCCAGTATAGTGTCGGC | 0.755 |
| CGTCCAAGGTCAAAGGACAGTGAAGAGATGACGG | 0.749 |
| TCACGGAGGACACGAAAGGTCAGAGCTCGACATC | 3.14 |
| AATGCAGGGTCACTAGGCCAGAGTAGGTACGAAT | 0.0121 |
| CGAACTAGGTCATTGGCAGGACAGTGAATAGTAA | 0.219 |

| Sequence | PBM binding z-score |
| --- | --- |
| TCATATAGGTAATACAGGTGAAGGTCGGCATCTA | 0.87 |
| AGAATGAGGTTAAGATCAGTGAAACAGAATACAT | 0.0147 |
| TGAATGAGGTTATAAGATCAGGCAACGTTGCAAA | -0.418 |
| CGAACGAGGGCATGAGTTGACAGCAAATGCCGAT | -0.133 |
| CGAACTGGGTCATTGACAGGACAGTGAATAGTAA | 0.288 |
| GCTGCTAGGCCAACTGATGGTCAGCTAAAGCTCG | -0.908 |
| TCTAGTTGGTCACGGAGGTCACACACGACGGGTA | 2.59 |
| CGTCCAAGGTCAATGCTAGGACAGTGAAAGCATT | 0.325 |
| CAAACTAGGTCAGAACAGGACAGTGAAGGATGAT | 0.299 |
| ATCTCTAGGAAACAAGTTCAGTGAAAGAGAGGAC | 0.383 |
| AGTCAAAGTTCATCTAGGTAACTTAAGATATGCT | 5.17 |
| TCTAGTTGGTCACGGAGGTCACCCACGACGGGTA | 2.36 |
| CAAACTAGGTCACGAAAGGTCAATGTCGAATGAC | 6.57 |
| ATAGACAGGTGAGTGAAGGTAACTCAGCTGGACG | -0.416 |
| CCCACTGGGCCAAGGTCATTGATCAGTCAAAGCA | 1.44 |
| ATATGTAGGTTGTCGGGTCATTCAGTTTGCGCAT | 1.45 |
| ACTAGCAGGCCAAGTTTGGGTCACTTAAACAAAG | -0.18 |
| GGAACGAGGGCAAGTTGATAGCAGAGTTTGATGG | -0.269 |
| GCGACTGGAGCATCAGCAGGTTACCATAACTTAA | -0.742 |
| AATACAGGGTCACAAGGCCAGAGTAGGTACGAAT | 1.21 |

Test system: LXRb:RXRa (NR concentration 270 nM, RXRa partner concentration 90 nM)
Assay: as above
Method in brief: as §1

| Sequence | PBM binding z-score |
| --- | --- |
| TCAATGAGGTTAAAGATCAGGGAACGTGGCGTCG | 1.66 |
| TAGCTTAGGTCATTGGGCCAGTATAGTACGCATC | 2.62 |
| GGAACCAGGGCAAGTTGATAGCAGAGTTTGATGG | 0.866 |
| TTACCAAGATGAAGGTCGTTGATCCCTCTGTAGA | 1.48 |
| TCTTGTAGATCAAGCAGGTTAAGAACGCCTGAGT | 0.534 |
| TGAATGAGGTTAAAGATCAGGGCACGTGGCGTCG | 1.81 |
| ATCTCTAGGTAAGACTCCGTTCAGTGAAGAACGC | 0.0873 |
| CCAGACAGGTAAAAGGTAACTCAGTCTGGTACGC | 0.125 |
| TCATATAGGTAAAAGGTGAAATTCGGTGTGGTAA | 2.11 |
| GGAACGAGGACAAGTTGATAGCAGAGTTTGATGG | -0.534 |
| TCGAGTAGGTTTGTCGGGGCATTCAGCCAACATA | 0.558 |
| GATACAGGGTCAGCTAGAGGCCAGAGTGTGGAAA | 2.53 |
| TAGCCAAGGTCATGGGCCAGTATACCACGCGAAC | 4.45 |
| GCTAGTTGGTGAGTAAAAGGTCACACACCGGTCG | 3.79 |
| CCTACTGGGCCATCAGATCATTGATATCAACGTT | -0.263 |
| TAGCCTAGGTCATCCGGGCCAGTATAGTGTCGGC | 2 |
| CGTCCAAGGTCAAAGGACAGTGAAGAGATGACGG | 3.74 |
| TCACGGAGGACACGAAAGGTCAGAGCTCGACATC | 3.07 |
| AATGCAGGGTCACTAGGCCAGAGTAGGTACGAAT | 3.54 |
| CGAACTAGGTCATTGGCAGGACAGTGAATAGTAA | 1.66 |

| Sequence | PBM binding z-score |
| --- | --- |
| TCATATAGGTAATACAGGTGAAGGTCGGCATCTA | 1.02 |
| AGAATGAGGTTAAGATCAGTGAAACAGAATACAT | 1.91 |
| TGAATGAGGTTATAAGATCAGGCAACGTTGCAAA | 1.22 |
| CGAACGAGGGCATGAGTTGACAGCAAATGCCGAT | 0.145 |
| CGAACTGGGTCATTGACAGGACAGTGAATAGTAA | 1.86 |
| GCTGCTAGGCCAACTGATGGTCAGCTAAAGCTCG | -1.3 |
| TCTAGTTGGTCACGGAGGTCACACACGACGGGTA | 3.33 |
| CGTCCAAGGTCAATGCTAGGACAGTGAAAGCATT | 3.53 |
| CAAACTAGGTCAGAACAGGACAGTGAAGGATGAT | 0.616 |
| ATCTCTAGGAAACAAGTTCAGTGAAAGAGAGGAC | 0.587 |
| AGTCAAAGTTCATCTAGGTAACTTAAGATATGCT | 3.8 |
| TCTAGTTGGTCACGGAGGTCACCCACGACGGGTA | 2.91 |
| CAAACTAGGTCACGAAAGGTCAATGTCGAATGAC | 7.03 |
| ATAGACAGGTGAGTGAAGGTAACTCAGCTGGACG | -0.043 |
| CCCACTGGGCCAAGGTCATTGATCAGTCAAAGCA | 2.57 |
| ATATGTAGGTTGTCGGGTCATTCAGTTTGCGCAT | 2.65 |
| ACTAGCAGGCCAAGTTTGGGTCACTTAAACAAAG | 0.878 |
| GGAACGAGGGCAAGTTGATAGCAGAGTTTGATGG | 0.278 |
| GCGACTGGAGCATCAGCAGGTTACCATAACTTAA | -0.376 |
| AATACAGGGTCACAAGGCCAGAGTAGGTACGAAT | 4.47 |

From the supplement of paper PMC6555819
